Reference: the supplement of paper PMC10338343
± gives the standard deviation.

system: MILI (PIWIL2) piRISC loaded with piRNA #1 (26 nt); experiment: pre-steady-state target cleavage rate (min^-1); guide: piRNA #1 5'p-UGAGGUAGUAGGUUGUAUAGUAUCCA; MIWI and MILI are mouse PIWI proteins and EfPiwi is from a freshwater sponge; tags in brackets are library labels; higher = faster piRNA-guided slicing of the target; settings: auxiliary factor: 500 nM mouse GTSF1
Summary of the method: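 Cleave-'n-Seq measured uncleaved targets by sequencing after a transcribed, DNA-blocked target RNA library […] was mixed with 1 nM active affinity-purified piRISC holding one synthetic guide, with or without 500 nM GTSF1 partner protein, at 33 °C in HEPES–potassium acetate buffer for 0–8 or 0–960 min. Counts were normalised to depth and to weakly complementary targets, three trials were pooled, and k3 was capped at 0.0001 min^-1. A burst-and-steady-state fit gave the pre-steady-state cleavage rate.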
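Also: 1 nM active piRISC with 0.1 nM target library at 33 °C single turnover.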

Sequence | pre-steady-state target cleavage rate
GGAGACCAUACUAUACAACGAUGAUGGAGA [g12:g23:cont:t1A] | < 0.0001
GGAGACCUAACAAUACAACCUACAACCUCA | 0.0691 ± 0.019
GGAGACCUUACUUUACAACCUUCUACCUCA | 0.00698 ± 0.0032
GGAGACCUUACUAUACAACCCACUACCUCA | 0.0224 ± 0.0038
GGAGACCUAUGAAUACAAACUACUACCUCA | 0.0186 ± 0.0035
GGAGACCUUACUAUACAACCUACAUCCUCA | 0.0472 ± 0.0095
GGAGACCAUACUAUUCAACCUAGUACCUCA | 0.0559 ± 0.011
GGAGACCUAUGAUAACAACCUACAUGGAGA [g8:g16:cont:t1A] | < 0.0001
GGAGACCUAUCUUUACAUCCUACUACCUCA | 0.104 ± 0.013
GGAGACGAUACUAUAGAACCUACUACCUCA | 0.184 ± 0.015
GGAGACCUAUCAAUACAACCAACUACCUCA | 0.00756 ± 0.0033
GGAGACCUAUGAUAACAACCUAAUACCUCA | 0.00414 ± 0.0023
GGAGACCUAUGAAUAGAAGCUACUACCUCA | 0.0046 ± 0.0022
GGAGACCUAUGAUAUGUUGCUACUUCCACA | < 0.0001
GGAGACCAUACUUUACAACCUACUAGCUCA | 0.0628 ± 0.015
GGAGACCUAUGAUUCAACCUACUACCUCA | 0.0177 ± 0.0042
GGAGACCUAUGAUUACUACCUACUAGCUCA | 0.0036 ± 0.0032
GGAGACCUUACUUUACAACCUACUACCACA | 0.14 ± 0.018
GGAGACCUUACUAUACUACCUUCUACCUCA | 0.0109 ± 0.0029
GGAGACCUUACUAUAGAACCUACUACGUCA | 0.0503 ± 0.012

Sequence | pre-steady-state target cleavage rate
GGAGACCUAUGUAUACAACCAUACUACCUCA | 0.00475 ± 0.0025
GGAGUGGAAACUAUACAACCUACUAGCUCA | 0.0453 ± 0.013
GGAGACCUAUGAUAUCAAGCUACUACCUCA | 0.00559 ± 0.0019
GGAGACCUUAGUAUACAACCUUCUACCUCA | 0.00489 ± 0.0033
GGAGACCUAUGAUAACAACCUACUGACCUCA | 0.00368 ± 0.0025
GGAGACCUAUCUAUACAUCCUUCUACCUCA | 0.0137 ± 0.0039
GGAGACCUAACUAUACAACCUAGAACCUCA | 0.00531 ± 0.005
GGAGACCUAUGUAUACAUGCUACUACCUCA | 0.0469 ± 0.007
GGAGUGGAUACUAUACAACCUACUACCUA | 0.103 ± 0.014
GGAGUGGAUACUAAUGAACCUACUACCUCA | 0.0477 ± 0.0065
GGAGACCUAUGAAUACAACCUACUACCCUCA | 0.00533 ± 0.0019
GGAGACCUAUCUAUACAAGGAUGAUGGAGA [g13:g20:cont:t1A] | < 0.0001
GGAGACCUAUGAAAACAAGCUACUACCUCA | 0.00917 ± 0.0021
GGAGACCUAUGUAUAGUACCUACUACCUCA | 0.013 ± 0.0027
GGAGACCUAUCUAUACAACGUACUUCCUCA | 0.0209 ± 0.0035
GGAGACCUAUCUAUACAACCAACUACGUCA | 0.00385 ± 0.0021
GGAGACCUUCCUAUACAACCUACUACCUCA | 0.113 ± 0.027
GGAGACCUAUCUAUACAACCUACGACCUCA | 0.0973 ± 0.013
GGAGACGAUACAAUACAACCUACUACGUCA | 0.102 ± 0.015
GGAGACCAUACUAUACUUCCUACUACCUCA | 0.226 ± 0.021
